TDP1 cell CPT: qHTS for Inhibitors of human tyrosyl-DNA phosphodiesterase 1 (TDP1): qHTS in cells in presence of CPT; chicken DT40 Tdp1-/-;hTDP1 cells + 20 nM CPT, ATP luminescence, 48 h; Potency, µM (titrated, usually from 46.2 µM), usual class: inhibitors; actives 12% (n = 420,000); note: nearly all actives have a fitted effect of over 55% in size
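Chicken DT40 Tdp1-/- cells stably complemented with human TDP1 were seeded at 400 cells/well in medium containing 20 nM camptothecin, exposed to pin-transferred compounds, and grown at 37 °C for at least 48 hr. Viability was read as ATP luminescence.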
DT40 TDP1 no CPT: qHTS for Inhibitors of human tyrosyl-DNA phosphodiesterase 1 (TDP1): qHTS in cells in absence of CPT | DT40 Tdp1-/- hTDP1 cells, no CPT, ATP luminescence, 48 h | actives 15% (n = 420,000) | Potency, µM (titrated, usually from 46.2 µM), actives largely listed as inhibitors; note: nearly all actives have a fitted effect of over 55% in size
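Stably hTDP1-transfected Tdp1-null chicken DT40 cells were treated with library compounds minus camptothecin and grown for at least 48 hr at 37 °C, after which cellular ATP was quantified by luminescence.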
VP16 counter: VP16 counterscreen qHTS for inhibitors of ROR gamma transcriptional activity; Drosophila S2 Gal4-VP16 UAS-luciferase, luminescence, 20 h; Potency, µM (series often up to 53.6 µM), actives largely listed as inhibitors; actives 3.5% (n = 310,000);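 note: Gal4-VP16 expression switched on by copper sulfate through the metallothionein promoter; nearly all actives have a fitted effect of over 50% in size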
TDP1 inh: qHTS Assay for Inhibitors of Tyrosyl-DNA Phosphodiesterase (TDP1). Potency, µM (series often up to 130 µM), actives largely listed as inhibitors. Tyrosyl-DNA phosphodiesterase 1 (Homo sapiens), Q9NUW8. AID 485290, 2010. recombinant TDP1, AlphaScreen DNA substrate cleavage. actives 0.28% (n = 350,000); note: nearly all actives have a fitted effect of over 40% in size
Target sequence (Q9NUW8 whole entry, looked up): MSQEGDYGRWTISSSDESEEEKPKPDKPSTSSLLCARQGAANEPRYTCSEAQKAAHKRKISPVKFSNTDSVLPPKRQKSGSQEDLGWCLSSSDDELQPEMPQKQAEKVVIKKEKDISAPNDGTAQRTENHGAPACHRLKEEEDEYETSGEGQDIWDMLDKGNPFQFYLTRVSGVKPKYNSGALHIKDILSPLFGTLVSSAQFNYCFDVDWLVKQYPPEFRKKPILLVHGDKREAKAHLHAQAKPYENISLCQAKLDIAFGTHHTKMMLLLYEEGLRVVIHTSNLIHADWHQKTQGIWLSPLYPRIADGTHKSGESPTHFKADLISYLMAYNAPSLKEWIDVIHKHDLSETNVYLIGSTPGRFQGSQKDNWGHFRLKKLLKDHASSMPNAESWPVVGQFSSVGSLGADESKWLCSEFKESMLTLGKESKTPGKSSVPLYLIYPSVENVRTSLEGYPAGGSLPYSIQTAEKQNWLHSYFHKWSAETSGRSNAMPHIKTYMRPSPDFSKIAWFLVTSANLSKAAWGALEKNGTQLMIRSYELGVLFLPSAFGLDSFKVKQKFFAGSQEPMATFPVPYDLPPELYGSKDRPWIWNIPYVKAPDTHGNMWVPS
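Here, a 5' biotin and 3' phosphotyrosine-FITC DNA oligonucleotide reports Tdp1 activity: intact substrate bridges AlphaScreen beads, while cleavage leaves a 3' phosphate and drops signal. All incubations at room temperature.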
RORgamma inh: qHTS for inhibitors of ROR gamma transcriptional activity; Nuclear receptor ROR-gamma (Mus musculus), P51450; Drosophila S2 Gal4-RORgamma UAS-luciferase reporter, 20 h; Potency, µM (series often up to 53.6 µM), usual class: inhibitors; actives 5.4% (n = 310,000); note: nearly all actives have a fitted effect of over 60% in size
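Stably transfected Drosophila Schneider cells are the test system, with ROR gamma fused to Gal4 and luciferase under UAS control; luminescence is read after 20 hr of 700 uM copper sulfate induction at ambient temperature.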
Each line names hits and unclear results; the compound was inactive in the other large screens. Hits are enriched below; roughly 19% of the tested compounds scored in any of these assays. Calls come from the whole dose curve; as a rule, active = well fitted curve in the direction sought with a large enough effect; inconclusive = small, poorly fitted or top-dose-only effect, or another doubt; inactive = no such curve, though single readings can be large; an effect the other way counts as inactive or inconclusive.

Cc1ccc(C)c(/C=N/NC(=S)NC(C)C)c1	TDP1 cell CPT 5.8µM, DT40 TDP1 no CPT 5.8µM, VP16 counter 3.2µM, RORgamma inh 2.2µM
CC(C)(C)OC(=O)N1CCC(c2c(C(=O)NCCc3ccccc3)cnn2-c2ccc(F)cc2)CC1	TDP1 cell CPT inconclusive, DT40 TDP1 no CPT 16.4µM (no result: VP16 counter, RORgamma inh)
O=C(ONc1ccc(N=NC(=O)c2ccccc2O)cc1)c1ccccc1	TDP1 cell CPT 7.31µM, DT40 TDP1 no CPT 6.51µM, RORgamma inh 7.08µM
O=S(=O)(c1cccc2cccc(Cl)c12)N1CCCC1	none
CC(C)=CCN1CCC(n2nccc2NC(=O)c2ccccc2Cl)CC1	DT40 TDP1 no CPT 20.6µM
COC(=O)c1cc(Nc2cc(C)c3c(O)cccc3n2)cc(C(=O)OC)c1	TDP1 cell CPT 20.6µM, DT40 TDP1 no CPT 13µM, RORgamma inh inconclusive
O=C(NC12CC3CC(CC(C3)C1)C2)N1CCN(c2ncccn2)CC1	none
Cc1cccc(C)c1N1C(=O)C(Cl)=C(N2CCCC2)C1=O	none
NC(=O)COC(=O)c1ccccc1SCC(=O)NC1CCCCCC1	none
Cc1ccc(-c2n[nH]c(=S)nc2-c2ccc(C)cc2)cc1	TDP1 cell CPT inconclusive, DT40 TDP1 no CPT inconclusive, VP16 counter inconclusive, RORgamma inh 5µM (no result: TDP1 inh)
CCOc1ccc(CCNC(=O)c2nn(C)c3c2CS(=O)(=O)c2ccccc2-3)cc1OCC	TDP1 cell CPT 23µM, DT40 TDP1 no CPT inconclusive
O=C(NCc1ccccc1)C(=O)NCC1OCCN1C(=O)c1cccs1 (stereo not given)	none
COc1cc(Br)c(C(C)NC(=O)c2ccc(C)cc2)cc1OC (stereo not given)	TDP1 cell CPT inconclusive, DT40 TDP1 no CPT inconclusive
Cc1ccc(-c2nn3c(C)nnc3s2)cc1NC(=O)c1ccc(Br)o1	TDP1 cell CPT inconclusive
Cc1ccc(-c2nnc(NC(=O)c3ccc([N+](=O)[O-])o3)o2)c(C)c1	TDP1 cell CPT 16µM, DT40 TDP1 no CPT 13µM (no result: VP16 counter, TDP1 inh, RORgamma inh)
COc1cc(/C=C2/C(=O)N(C)C(=S)N2C)ccc1OCc1cccc(F)c1	DT40 TDP1 no CPT inconclusive (no result: TDP1 inh)
CCCCCOc1ccc(C(=O)C(c2ccccc2)N2CCOCC2)cc1 (stereo not given)	TDP1 cell CPT 21µM, DT40 TDP1 no CPT inconclusive
COc1ccc(OC)c(NC(=O)CN2C(=O)CCc3cc(S(=O)(=O)N4CCCCC4)ccc32)c1	TDP1 cell CPT 26µM, DT40 TDP1 no CPT inconclusive (no result: VP16 counter, RORgamma inh)
CCOC(=O)c1cnc(SCC(=O)N2CCC(C(N)=O)CC2)nc1N	none
CN(Cc1ccccc1)C(=O)CN1C(=O)c2ccccc2S1(=O)=O	none (no result: TDP1 inh)
Cn1c(CN2CCOCC2)nnc1SCC(=O)Nc1ccc2c(c1)OCCO2	none
COc1ccc(S(=O)(=O)N2CC(C)N(C(=O)N(C)C)C2C)cc1 (stereo not given)	none
O=C(COC(=O)c1cccs1)Nc1ccccc1C(F)(F)F	RORgamma inh inconclusive
CCOc1cc(/C=C(/C#N)c2nc3ccccc3[nH]2)ccc1Oc1ccc([N+](=O)[O-])cn1	TDP1 cell CPT 13µM, DT40 TDP1 no CPT inconclusive
Cc1ccc(Cn2cc(/C=N/Nc3ccc([N+](=O)[O-])cn3)c3ccccc32)cc1	TDP1 cell CPT inconclusive, DT40 TDP1 no CPT 16µM, VP16 counter 7.9µM, RORgamma inh 11µM
CCC(=O)N1CCc2cc(OC)c(OC)cc2C1COc1ccc(OC)cc1 (stereo not given)	none
COc1ccc(NS(=O)(=O)c2cccc(NC(=O)c3cnccn3)c2)cc1Br	TDP1 cell CPT 16.4µM, DT40 TDP1 no CPT 18.4µM, VP16 counter inconclusive
CCOc1cc(/C=C/C(=O)O)ccc1OCCOc1ccc(F)cc1	RORgamma inh inconclusive (no result: TDP1 inh)
O/N=C/c1cn(-c2ccccc2)nc1-c1cccnc1	none
Cc1ccc(C)c(N(C(=O)Cn2nnc3ccccc32)C(C(=O)NC(C)(C)C)c2ccsc2)c1 (stereo not given)	TDP1 cell CPT 23.1µM, DT40 TDP1 no CPT inconclusive
CCOC(=O)C1=C(C)OC(N)=C(C#N)C1c1ccc(OC)c(CSc2ccccn2)c1 (stereo not given)	TDP1 cell CPT inconclusive, DT40 TDP1 no CPT inconclusive
COc1ccccc1N(C)S(=O)(=O)c1ccc(C(=O)Nc2nc(C)cs2)cc1	TDP1 cell CPT 1.5µM, DT40 TDP1 no CPT 0.65µM
CC(=O)N1CCc2cc(S(=O)(=O)N3CCc4ccccc4C3)ccc21	TDP1 cell CPT inconclusive, DT40 TDP1 no CPT inconclusive
COc1ccccc1C1SCCN1S(=O)(=O)c1cccc(C(F)(F)F)c1 (stereo not given)	DT40 TDP1 no CPT 16µM
CCOCCn1c(CN2CCN(CC)CC2)nc2c1c(=O)n(C)c(=O)n2C	none
CNC(=S)N1CCc2cc(OC)c(OC)cc2C1COc1ccc(OC)cc1 (stereo not given)	DT40 TDP1 no CPT inconclusive, RORgamma inh inconclusive
CCc1nc2ccccc2c(=O)n1NC(=O)c1c(O)c2ccccc2[nH]c1=O	TDP1 cell CPT 20.6µM, DT40 TDP1 no CPT 18.4µM
Cc1nnc(SCC(=O)NCc2ccccc2)n1-c1ccccc1	none
CC(OC(=O)c1c2c(nc3ccccc13)/C(=C\c1ccc3c(c1)OCO3)CCC2)C(=O)Nc1ccc(S(N)(=O)=O)cc1 (stereo not given)	TDP1 cell CPT inconclusive, DT40 TDP1 no CPT 18µM
CC(=O)C1=C(C)Nc2cc(C(F)(F)F)ccc2S1	none
Cc1ccc(N(C(=O)c2snc(C(N)=O)c2N)C(C(=O)NC2CCCC2)c2ccc(C)o2)cc1 (stereo not given)	TDP1 cell CPT inconclusive, DT40 TDP1 no CPT inconclusive (no result: TDP1 inh)
COc1ccc(-c2cc(C(F)(F)F)nc(SCC(=O)NCCc3ccc(OC)c(OC)c3)n2)cc1	TDP1 cell CPT 21µM, DT40 TDP1 no CPT 21µM (no result: VP16 counter, RORgamma inh)
CNCCCCOc1ccccc1Cc1ccccc1	TDP1 cell CPT 7.5µM, DT40 TDP1 no CPT 8.41µM, RORgamma inh inconclusive
COc1cc(/C=C/C(=O)O)cc(OC)c1OC	none
Cc1ccc(Nc2c(-c3ccc(C)o3)nc3ccccn23)cc1	TDP1 cell CPT inconclusive, DT40 TDP1 no CPT 13µM (no result: VP16 counter, RORgamma inh)
CC(Oc1ccccc1)C(=O)Nc1ccccc1C(=O)OCc1cc(=O)n2nc(C3CC3)sc2n1 (stereo not given)	TDP1 cell CPT 3.7µM, DT40 TDP1 no CPT 7.3µM (no result: VP16 counter, RORgamma inh)
Cc1nnc2c3ccccc3nc(Nc3ccccc3C(=O)O)n12	TDP1 cell CPT inconclusive, DT40 TDP1 no CPT inconclusive (no result: VP16 counter, RORgamma inh)
COC(=O)CNC(c1ccccc1)c1cc(Br)ccc1NC(=O)CNC(=O)OCc1ccccc1 (stereo not given)	DT40 TDP1 no CPT inconclusive
Cc1ccc(-c2c[n+](CC(=O)N3c4ccccc4Sc4ccccc43)c3n2CCC3)cc1	TDP1 cell CPT 5.2µM, DT40 TDP1 no CPT 5.2µM, VP16 counter inconclusive
Cc1ccc(C)c(N2CCN(C(=O)c3cnn(-c4ccccc4Cl)c3C3CCN(C(=O)OC(C)(C)C)CC3)CC2)c1	TDP1 cell CPT 13µM, DT40 TDP1 no CPT 13µM (no result: VP16 counter, RORgamma inh)
COCCCNC(=O)CSc1nc2ccccc2c(=O)n1Cc1ccco1	none (no result: VP16 counter, RORgamma inh)

Screening data from PubChem BioAssay.
